# Screening results: PubChem BioAssay, National Center for Advancing Translational Sciences (NCATS)
# CHX counter: affects cycloheximide protein synthesis inhibition readout, counter-screen | cell reporter, cycloheximide protein synthesis inhibition counterscreen | 300,000 tested, 12% active | max response, %; in the data active = max response mostly above about 13%, no sharp cut-off; inactive = mostly below about 14%; note: read at 38.3 µM for the half of the compounds with a filed dose; 0% is about no effect
# Pf growth 48h: P. falciparum growth inhibition at 48 hours (one generation) | P. falciparum luciferase growth in erythrocytes, 48 h | Potency, µM (titrated, usually from 28.7 µM), for inactives: top-dose activity change, negative = inhibition, actives largely listed as inhibitors | 310,000 tested, 5.9% active; note: potency is the fitted concentration of half-maximal effect; % is set by controls: 0 for no effect and ±100 for the full control effect
#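 In quantitative HTS format, infected erythrocytes bearing luciferase-reporter parasites were treated for a single generation at 37 C. Luminescence after adding detection reagent served as the growth measure.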
# Pf growth 96h: P. falciparum growth inhibition at 96 hours; P. falciparum luciferase reporter growth, 96 h; Potency, µM (series often up to 28.7 µM), inactives show at the top dose activity change, negative = inhibition, most hits filed as inhibitors; 320,000 tested, 6.9% active; note: potency is the fitted concentration of half-maximal effect; % is set by controls: 0 for no effect and ±100 for the full control effect
#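 Delayed-death screen, second-generation endpoint: infected erythrocytes, 2% hematocrit, 0.05% parasitemia final; 96 hours at 37 C, 5% CO2; luciferase detection reagent; luminescence decrease equals reduced growth.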
# LmPK inhibitor: inhibitors of Leishmania mexicana pyruvate kinase; Potency, µM (series often up to 57.5 µM), for inactives: top-dose activity change, negative = inhibition, hits mostly inhibitors; 290,000 tested, 0.37% active; purified LmPK, Kinase-Glo ATP luminescence, 1 h; Q27686; note: potency is the fitted concentration of half-maximal effect; % is set by controls: 0 for no effect and ±100 for the full control effect
# Target sequence (Q27686 whole entry, looked up): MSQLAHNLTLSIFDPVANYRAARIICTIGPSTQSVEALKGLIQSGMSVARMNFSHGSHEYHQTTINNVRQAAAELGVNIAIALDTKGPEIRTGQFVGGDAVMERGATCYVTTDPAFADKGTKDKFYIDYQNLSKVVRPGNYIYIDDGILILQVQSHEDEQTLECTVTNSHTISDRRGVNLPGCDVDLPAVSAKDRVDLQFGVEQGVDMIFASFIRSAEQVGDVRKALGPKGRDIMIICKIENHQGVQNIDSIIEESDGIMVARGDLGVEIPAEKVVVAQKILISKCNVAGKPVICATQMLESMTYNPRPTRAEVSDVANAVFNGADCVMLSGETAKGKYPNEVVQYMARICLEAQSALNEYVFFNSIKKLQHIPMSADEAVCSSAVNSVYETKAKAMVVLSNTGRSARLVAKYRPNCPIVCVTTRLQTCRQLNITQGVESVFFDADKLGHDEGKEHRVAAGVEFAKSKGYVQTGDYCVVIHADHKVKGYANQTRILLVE
#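 ATP generated from ADP (0.1 mM) and PEP (0.5 mM) by 0.1 nM LmPK over 1 h at room temperature (pH 7.2 imidazole buffer) was detected by coupled luciferase luminescence. Values were normalized to uninhibited and no-enzyme wells.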
# Shiga toxin inh: blocks Shiga toxin action in Vero cells | Vero cells, Shiga toxin protein synthesis inhibition reporter | 290,000 tested, 9.2% active | inhibition, % at 38.7 µM; in the data active = inhibition mostly above about 28%, no sharp cut-off; inactive = mostly below about 43%; note: 0% is about no effect
# * hit, by the source's call; ? = inconclusive; · = no result given. The list is not random: actives were taken first. Their share in the collection is about 22%. Unless noted, calls come from the whole dose curve; as a rule, active = well fitted inhibition curve with a large enough effect; inconclusive = small, poorly fitted or top-dose-only effect, or another doubt; inactive = no such curve, though single readings can be large or run the other way.
SMILES,CHX counter,Pf growth 48h,Pf growth 96h,LmPK inhibitor,Shiga toxin inh
CCC(C)c1ccc2oc(-c3ccc(NC(=O)Cn4cnc5c(=O)n(C)c(=O)n(C)c54)cc3)nc2c1 (centres undefined),58*,57%,?,4%,154*
CC(=O)Oc1ccc(Cn2cnc3cc4ccccc4cc32)cc1,15*,11%,51%,2%,19
CC1CCCC(C)N1C(=O)COc1ccc(F)cc1 (centres undefined),26*,10%,?,-4%,12
COc1ccccc1N=CC1=C(O)CC(c2ccccc2)CC1=O (centres undefined),3,13%,13µM*,-1%,7
CCN1CCN(c2ccc(NC(=O)C(C)C)cc2Cl)CC1,7,43%,-7%,-1%,8
CCC(C)(C)C1CCc2[nH]nc(C(=O)NCCCNC(=O)OC(C)(C)C)c2C1 (centres undefined),·,9.3µM*,-10%,·,·
Cc1ccc(NC(=O)c2c(C)nn(-c3ccccc3)c2Cl)c(C)c1,23*,17%,9%,0%,60*
CCN(CC(=O)NCc1cccs1)CC(=O)Nc1cccc(S(N)(=O)=O)c1,·,0%,-28%,·,·
O=C(OCC(=O)c1ccccc1Br)c1ccccn1,-1,20%,8.3µM*,-3%,4
Cc1ccc(N=C2NC(=O)/C(=C/c3cccnc3)S2)c(C)c1,7,?,?,-1%,-8
Cc1cccc(N=Nc2cnc(N)s2)c1,47*,184%,96%,-3%,49*
CCNC(=O)CN(c1ccc(Oc2ccccc2)cc1)S(=O)(=O)c1ccccc1,-1,-23%,-3%,-3%,-28
O=C(Nc1ccc(Cl)cc1)C1C2C=CC3(O2)C1C(=O)N(CCCN1CCCCC1)C3C(=O)NC1CCCCC1 (centres undefined),-7,?,13%,2%,8
CCN(CC)C(=O)CSc1nc(O)c(Cc2ccc(OC)cc2)c(=O)[nH]1,-1,-6%,10%,-8%,-8
O=S(=O)(CCc1ccncc1)C1Cc2cccc3cccc1c23 (centres undefined),-2,4%,0%,-3%,-11
Cc1cccc(/C(N)=N/OC(=O)c2cccc3ccccc23)c1,21*,-73%,0%,-6%,59*
CN(CCO)c1ccc(-c2nn(C)c(=O)c3ccccc23)cc1[N+](=O)[O-],4,-4%,19%,-13%,-5
Cc1nc2sccn2c1-c1nc(-c2cc3ccccc3o2)cs1,-1,·,317%,0%,-27
COC(C(=O)Nc1cccc([N+](=O)[O-])c1)c1ccccc1 (centres undefined),6,10%,47%,5%,-5
C[C@H]1CN(S(=O)(=O)c2c(F)cccc2F)CCN1S(=O)(=O)c1ccc2c(c1)OCCO2,-7,·,·,·,-6
CCOC(=O)c1c(S(=O)(=O)Nc2ccc(F)cc2C)c(C)n(C)c1C,-1,-3%,15µM*,-1%,-8
Cc1cc(C)nc(NC(=O)c2c(Cl)cccc2Cl)n1,-2,44%,42%,1%,-1
Cc1cccn2cc(-c3c[nH]c4ccccc34)nc12,41*,?,?,3%,122*
Cc1ccc(SCc2cc(=O)[nH]c(/N=C(\N)Nc3ccccc3Sc3ccccc3)n2)cc1,-1,?,10µM*,6%,2
CC1CCCN(CCCNC(=O)c2ccc3c(c2)N(Cc2ccccc2F)C(=O)c2ccccc2S3(=O)=O)C1 (centres undefined),-21,2.1µM*,?,-7%,-24
SMILES,CHX counter,Pf growth 48h,Pf growth 96h,LmPK inhibitor,Shiga toxin inh
CCCCN(C(=O)Cc1cccs1)c1nnc(-c2cccnc2)s1,20*,17%,-18%,-2%,44*
CCCn1c(C(O)c2cccc(OC)c2)nc2ccccc21 (centres undefined),-3,?,-11%,2%,-3
O=C(NCC1CCCO1)c1cn(Cc2ccccc2)nc1-c1ccc(Cl)cc1 (centres undefined),·,?,-13%,·,·
Cc1cc(NC(=O)CS(=O)(=O)c2ccc(Cl)cc2)no1,8,7%,28%,1%,-3
CCN(Cc1nc2ccccc2c(=O)[nH]1)C(=O)c1cc(C2CC2)nn1-c1ccccc1,·,?,9.3µM*,·,·
CCOC(=O)N1CCN(C2CCCN(C(=O)c3cccc(Cl)c3)C2)CC1 (centres undefined),-3,-16%,?,-4%,22
CS(=O)(=O)Cc1ccc(C(=O)N(CCc2ccccc2)Cc2ccccc2)cc1,-2,-10%,-13%,2%,11
COc1cc(C)ccc1OCCCOc1c(Cl)cccc1Cl,18*,45%,0.13µM*,-2%,60
Brc1cccc(-c2cnco2)c1,-2,8%,1%,-3%,15
Cc1cccc(-c2cc(C(=O)Nc3cccnc3)c3ccccc3n2)c1,10,?,?,-10%,-31
COc1ccc(C(=O)c2sc(Nc3ccccc3)nc2N)cc1OC,1,?,?,2%,-7
CC1(C)Nc2ccccc2N(Cc2ccc([N+](=O)[O-])cc2)C1=O,-2,-12%,?,0%,-11
COc1ccc2oc(=O)c(C(=O)N3CCN(C(=O)c4ccccc4)CC3)cc2c1,-3,3%,?,-4%,-10
COc1cc(/C=N/Nc2ncc(C(F)(F)F)cc2Cl)cc(OC)c1O,13,42%,57%,0%,-9
O=C(O)c1ccc(Nc2nc(-c3ccccc3)nc3ccccc23)cc1,20*,?,24%,6%,27
COc1ccc2[nH]cc(CCn3ccc(O)c(C/C=C/c4ccccc4)c3=O)c2c1,-3,9.3µM*,?,4%,1
COCCCNC(=O)C(=O)Nc1cc2c3c(c1)CCN3C(=O)CC2,-4,15%,14%,-5%,-2
CC(C)c1ccc(-c2c(C#N)c(N)nc(SCC(=O)N3CCCCCC3)c2C#N)cc1,-4,·,5.2µM*,12%,-18
